In PubChem BioAssay AID1159580 (chemical genetic matrix, 2015):
About 2,000 (36%) of roughly 5,500 compounds were called active. Roughly 18% stayed inconclusive and do not appear here. Cut-off read from the data, not from the text of the source: active = normalized growth mostly below about 0.91 (no sharp cut-off); inconclusive = no clear call, values can overlap the other calls; inactive = mostly above about 0.92. This is one part of the list.

Test: chemical genetic growth profiling, strain panel (AID 1159580);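 note: tested at 20 µM; growth read once vehicle control cultures reached saturation at 30 °C; 1 = growth at the plate median or of vehicle wells; lower values mean less growth of the strain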
Settings: S. cerevisiae deletion strains, growth OD
[1] = locus YJL095W, strain BCK1, hits give low values

Measured: normalized growth

C[C@]12C=CC(=O)C=C1CCC1C2[C@@H](O)C[C@@]2(C)C1CC[C@]2(O)C(=O)COC(=O)CCC(=O)O (stereo partly specified)
inactive: locus YHR030C, strain SLT2, hits give low values 0.969 | locus YHR079C, strain IRE1, hits give low values 0.968 | [1] 1 | locus YJR066W, strain TOR1, hits give low values 0.931 | locus YLR113W, strain HOG1, hits give low values 1 | locus YNL183C, strain NPR1, hits give low values 0.931 | locus YOR231W, strain MKK1, hits give low values 0.979 | locus YPL256C, strain CLN2, hits give low values 0.963

CC(C1OC(C)(C)C(O)C1O)[C@@H]1CC[C@]2(C)C3=CCC4C(C)(C)C(=O)CC[C@]4(C)C3CC[C@@]12C (stereo partly specified)
inactive: locus YAL013W, strain DEP1, hits give low values 0.979 | locus YAL021C, strain ccr4, hits give low values 1.02 | locus YAL026C, strain drs2, hits give low values 0.987 | locus YAL030W, strain snc1, hits give low values 1 | locus YBL061C, strain skt5, hits give low values 0.978 | locus YBR009C, strain hhf1, hits give low values 0.946 | locus YBR021W, strain FUR4, hits give low values 1.06 | locus YBR023C, strain chs3, hits give low values 0.985 | locus YBR171W, strain sec66, hits give low values 0.985 | locus YBR229C, strain ROT2, hits give low values 1.02 | locus YBR231C, strain swc5, hits give low values 0.971 | locus YBR279W, strain paf1, hits give low values 0.995 | locus YCL011C, strain gbp2, hits give low values 0.981 | locus YCL016C, strain dcc1, hits give low values 0.989 | locus YCL029C, strain bik1, hits give low values 1.01 | locus YCL061C, strain MRC1, hits give low values 0.995 | locus YCL069W, strain vba3, hits give low values 0.994 | locus YCR088W, strain abp1, hits give low values 1 | locus YDL005C, strain med2, hits give low values 0.968 | locus YDL035C, strain GPR1, hits give low values 0.931 | locus YDL040C, strain nat1, hits give low values 0.976 | locus YDL074C, strain BRE1, hits give low values 0.845 | locus YDL101C, strain DUN1, hits give low values 0.989 | locus YDL134C, strain PPH21, hits give low values 0.951 | locus YDL192W, strain arf1, hits give low values 0.983 | locus YDR001C, strain nth1, hits give low values 0.999 | locus YDR069C, strain doa4, hits give low values 0.985 | locus YDR101C, strain arx1, hits give low values 0.973 | locus YDR137W, strain rgp1, hits give low values 1.02 | locus YDR159W, strain sac3, hits give low values 0.898 | locus YDR162C, strain NBP2, hits give low values 0.958 | locus YDR195W, strain ref2 1.05 | locus YDR297W, strain sur2, hits give low values 0.981 | locus YDR318W, strain mcm21, hits give low values 1 | locus YDR334W, strain swr1, hits give low values 0.987 | locus YDR335W, strain msn5, hits give low values 0.999 | locus YDR388W, hits give low values 1.03 | locus YDR392W, strain spt3, hits give low values 0.838 | locus YDR502C, strain sam2, hits give low values 0.989 | locus YEL003W, strain gim4, hits give low values 0.937 | locus YEL037C, strain rad23, hits give low values 0.983 | locus YEL061C, strain CIN8 (second series), hits give low values 0.99 | locus YER015W, strain faa2, hits give low values 0.992 | locus YER016W, strain bim1, hits give low values 0.99 | locus YER110C, hits give low values 1.03 | locus YER111C, strain swi4, hits give low values 0.999 | locus YER155C, strain BEM2 (second series), hits give low values 0.924 | locus YER155C, strain BEM2, hits give low values 1.07 | locus YER167W, strain BCK2, hits give low values 1.01 | locus YFR010W, strain ubp6, hits give low values 0.973 | locus YGL078C, strain dbp3, hits give low values 1.03 | locus YGL086W, strain mad1, hits give low values 1.03 | locus YGL167C, strain pmr1, hits give low values 0.977 | locus YGL173C, strain kem1, hits give low values 0.976 | locus YGL227W, strain vid30, hits give low values 0.99 | locus YGL240W, strain doc1, hits give low values 0.896 | locus YGL248W, strain PDE1, hits give low values 0.97 | locus YGL253W, strain hxk2, hits give low values 0.922 | locus YGR078C, strain PAC10, hits give low values 0.91 | locus YGR135W, strain pre9, hits give low values 1.01 | locus YGR252W, strain gcn5, hits give low values 0.77 | locus YHR013C, strain ard1, hits give low values 0.966 | locus YHR027C, strain rpn1, hits give low values 1.02 | locus YHR079C, strain IRE1 (second series), hits give low values 1.03 | locus YHR094C, strain hxt1, hits give low values 1.03 | locus YHR129C, strain ARP1, hits give low values 1 | locus YHR142W, strain chs7, hits give low values 0.919 | locus YHR200W, strain rpn10, hits give low values 1.01 | locus YIL066C, strain RNR3, hits give low values 0.887 | locus YIL073C, strain SPO22, hits give low values 0.99 | locus YIL125W, strain kgd1, hits give low values 1.03 | locus YIR030C, strain dcg1, hits give low values 1.04 | locus YJL092W, strain hpr5, hits give low values 1 | locus YJL095W, strain BCK1 (second series), hits give low values 1 | [1] 0.904 | locus YJL115W, strain asf1, hits give low values 0.985 | locus YJL129C, strain trk1, hits give low values 0.949 | locus YJL134W, strain LCB3, hits give low values 1.04 | locus YJL154C, strain vps35, hits give low values 1.01 | locus YJL164C, strain tpk1, hits give low values 0.983 | locus YJL166W, strain qcr8, hits give low values 0.917 | locus YJL168C, strain set2, hits give low values 1.03 | locus YJL187C, strain SWE1 (second series), hits give low values 0.958 | locus YJL187C, strain SWE1, hits give low values 0.999 | locus YKL068W, hits give low values 1.02 | locus YKL085W, strain MDH1 (second series), hits give low values 1.05 | locus YKL085W, strain MDH1, hits give low values 1.05 | locus YKL160W, strain elf1, hits give low values 0.972 | locus YKL190W, strain CNB1, hits give low values 1.03 | locus YKR001C, strain vps1, hits give low values 1.01 | locus YKR026C, strain gcn3, hits give low values 0.996 | locus YKR091W, strain srl3, hits give low values 0.995 | locus YLL001W, strain dnm1, hits give low values 1 | locus YLL026W, hits give low values 0.997 | locus YLL041C, strain sdh2, hits give low values 0.992 | locus YLR027C, strain aat2, hits give low values 0.973 | locus YLR039C, strain RIC1, hits give low values 1.06 | locus YLR058C, strain SHM2, hits give low values 0.987 | locus YLR102C, strain apc9, hits give low values 1.03 | locus YLR221C, strain rsa3, hits give low values 0.936 | locus YLR258W, strain gsy2, hits give low values 0.983 | locus YLR262C, strain YPT6 (second series), hits give low values 0.979 | locus YLR262C, strain YPT6, hits give low values 1.06 | locus YLR268W, strain sec22, hits give low values 0.94 | locus YLR342W, strain FKS1, hits give low values 0.923 | locus YLR357W, strain rsc2, hits give low values 0.947 | locus YLR370C, strain arc18, hits give low values 0.988 | locus YLR371W, strain rom2, hits give low values 1.03 | locus YLR384C, strain iki3, hits give low values 0.991 | locus YML016C, strain PPZ1, hits give low values 1.03 | locus YML032C, strain rad52, hits give low values 0.956 | locus YML120C, strain ndi1, hits give low values 0.995 | locus YML124C, strain tub3, hits give low values 1.04 | locus YMR058W, strain fet3, hits give low values 0.978 | locus YMR078C, strain ctf18, hits give low values 1.02 | locus YMR125W, strain sto1, hits give low values 1.01 | locus YMR129W, hits give low values 0.996 | locus YMR205C, strain PFK2, hits give low values 0.95 | locus YMR223W, strain ubp8, hits give low values 0.987 | locus YMR231W, strain pep5, hits give low values 0.949 | locus YMR307W, strain GAS1, hits give low values 0.775 | locus YNL067W, strain RPL9B, hits give low values 0.999 | locus YNL153C, strain GIM3, hits give low values 0.97 | locus YNL209W, strain ssb2, hits give low values 0.995 | locus YNL248C, strain rpa49, hits give low values 0.973 | locus YNL250W, strain rad50, hits give low values 1.04 | locus YNL271C, strain bni1, hits give low values 1.02 | locus YNL298W, strain CLA4, hits give low values 0.973 | locus YNL307C, strain MCK1, hits give low values 0.942 | locus YNL322C, strain KRE1 (second series), hits give low values 0.975 | locus YNL322C, strain KRE1, hits give low values 1.04 | locus YNR049C, strain mso1, hits give low values 0.982 | locus YNR052C, strain pop2, hits give low values 1.01 | locus YOL006C, strain TOP1, hits give low values 0.88 | locus YOL012C, strain htz1 0.776 | locus YOL147C, strain pex11, hits give low values 0.999 | locus YOR001W, strain rrp6, hits give low values 0.97 | locus YOR061W, strain CKA2, hits give low values 1.01 | locus YOR069W, strain VPS5, hits give low values 1.03 | locus YOR070C, strain gyp1, hits give low values 0.997 | locus YOR080W, strain dia2, hits give low values 0.979 | locus YOR083W, strain WHI5, hits give low values 0.972 | locus YOR106W, strain vam3, hits give low values 0.961 | locus YOR136W, strain idh2, hits give low values 1.01 | locus YOR144C, strain elg1, hits give low values 1.01 | locus YOR265W, strain rbl2, hits give low values 0.991 | locus YOR270C, strain vph1, hits give low values 0.821 | locus YOR290C, strain snf2, hits give low values 0.942 | locus YOR316C, strain cot1, hits give low values 1.03 | locus YPL051W, strain arl3, hits give low values 0.94 | locus YPL078C, strain atp4, hits give low values 1 | locus YPL106C, strain sse1, hits give low values 1.08 | locus YPL240C, strain hsp82, hits give low values 0.991 | locus YPR119W, strain clb2, hits give low values 1.04 | locus YPR141C, strain kar3, hits give low values 1.04 | locus YPR163C, strain tif3, hits give low values 0.965 | locus YPR167C, strain met16, hits give low values 1.03 | strain wtn01, hits give low values 0.956
active: locus YLR320W, strain mms22, hits give low values 0.877 | locus YLR418C, strain cdc73, hits give low values 0.79 | locus YNL071W, strain lat1, hits give low values 0.906 | locus YNL233W, strain BNI4, hits give low values 0.867 | locus YOR184W, strain ser1, hits give low values 0.868
